Hits are enriched below; roughly 2.4% of the tested compounds scored in any of these assays.
Cruzain inh noDet: cruzain (T. cruzi) inhibition without detergent; Potency, µM, most hits filed as inhibitors; purified cruzain, Z-FR-AMC fluorescence, no detergent; 200,000 compounds, 2.3% hits; also: nearly all actives have a fitted effect of over 40% in size
Target sequence (P25779 123-467 limits assumed): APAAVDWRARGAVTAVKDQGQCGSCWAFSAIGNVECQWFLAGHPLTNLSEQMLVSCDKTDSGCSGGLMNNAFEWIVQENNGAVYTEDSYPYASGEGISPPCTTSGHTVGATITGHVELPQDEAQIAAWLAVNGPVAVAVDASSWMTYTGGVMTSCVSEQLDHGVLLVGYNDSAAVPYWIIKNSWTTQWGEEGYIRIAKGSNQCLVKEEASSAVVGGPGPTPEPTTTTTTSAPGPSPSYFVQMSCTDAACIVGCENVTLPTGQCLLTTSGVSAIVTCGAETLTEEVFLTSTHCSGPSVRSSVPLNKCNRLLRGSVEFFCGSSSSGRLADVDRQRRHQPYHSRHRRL
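Purified cruzain at 1.5 nM, pre-incubated 15 min with compound at room temperature in 100 mM sodium acetate pH 5.5, 5 mM DTT, 0.00005% Triton X-100. Reaction started with 2 uM Z-FR-AMC; AMC fluorescence increase over 60 s gives rate.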
Cruzain Triton: cruzain (T. cruzi) inhibition with detergent. AID 1478. 200,000 compounds, 0.43% hits. Potency, µM, most hits filed as inhibitors. purified cruzain, Z-FR-AMC fluorescence, 0.01% Triton; also: nearly all actives have a fitted effect of over 40% in size
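Cysteine protease activity tested under reducing, mildly acidic conditions (100 mM sodium acetate pH 5.5, 5 mM DTT) plus 0.01% Triton X-100. Cruzain 1.5 nM; substrate Z-FR-AMC 2 uM; 15 min compound preincubation at room temperature.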
Each line names hits and unclear results; the compound was inactive in the other large screens. Calls follow the shape of the dose curve; as a rule, active = well fitted curve in the direction sought with a large enough effect; inconclusive = small, poorly fitted or top-dose-only effect, or another doubt; inactive = no such curve, though single readings can be large; an effect the other way counts as inactive or inconclusive.

Cc1ccccc1CNC(=O)c1oc2c(c1C)-c1[nH]ncc1CC2	none
COc1cc(OC)c2c(-c3cccc(-c4ccc(OC(F)(F)F)cc4)c3)cc(=O)oc2c1	Cruzain inh noDet inconclusive
COc1cccc2cc(-c3nc(-c4ccccc4F)no3)c(=O)oc12	none
CCc1ccc(Oc2c(C(F)(F)F)oc3c(CN4CCC(C)CC4)c(O)ccc3c2=O)cc1	none
CN(C(=O)CSc1nnc(-c2ccc([N+](=O)[O-])cc2)o1)c1ccccc1	none
Nc1nnc(CC(=O)N/N=C/c2ccc(-c3ccccc3Cl)o2)s1	none
CC(C)(C)C(=O)[C@H](C(c1ccccc1)N1CCOCC1)N1CCOCC1 (stereo not given in full)	none
CC1CCC/C(=N\NC(=S)NCc2ccccc2)C1 (stereo not given)	none
CCOP(=O)(OCC)C(NC(=O)c1ccc(Cl)cc1)=C(Cl)Cl	none
Cc1cccc2nc(Cn3c(=O)n(-c4ccc(Cl)cc4)c(=O)c4c5c(sc43)CCC5)cc(=O)n12	none
Cc1ccc(CNC(=O)c2nn(C)c3c2CSc2ccc(C)cc2-3)cc1	Cruzain inh noDet 20µM
COc1cccc(NC(=O)N2CCC(n3c(C)nc4cccnc43)CC2)c1	none
Cc1sc2nc(C3CC3)nc(N3CCN(S(=O)(=O)c4ccc(F)cc4)CC3)c2c1C	Cruzain inh noDet 16µM
Cc1ccc(CN2CCC(CNc3ncnc4onc(-c5ccc(F)cc5)c34)CC2)cc1	none
CCCCCCCCNc1nc(Cl)nc(NCc2ccco2)n1	Cruzain inh noDet 15.8µM
CCCOc1ccc(-c2nonc2NC(=O)c2oc3ccc(C)cc3c2C)cc1OCCC	none
O=C1N=c2ccccc2=C1c1sc(=S)n(CC2CCCO2)c1O (stereo not given)	none
O=C(Nc1ccc(NC(=O)c2cccs2)cc1)c1ccc(Br)o1	Cruzain inh noDet 25µM
CSCC[C@H](NC(=O)COc1ccc(Cl)cc1)c1nc2ccccc2[nH]1	Cruzain inh noDet 13µM, Cruzain Triton 7.1µM
CCOc1nc2cccc(C(=O)OC(C)OC(=O)OC3CCCCC3)c2n1Cc1ccc(-c2ccccc2-c2nn[nH]n2)cc1 (stereo not given)	Cruzain inh noDet inconclusive, Cruzain Triton 14µM
Cc1cc(C)n(-c2cc(N3CCN(S(=O)(=O)c4ccc(Br)cc4)CC3)ccc2[N+](=O)[O-])n1	Cruzain inh noDet inconclusive
C=Cn1ccnc1P(=S)(c1ccc(N(C)C)cc1)c1nccn1C=C	Cruzain inh noDet inconclusive
Cc1ccc(-c2nnc(Nc3ccc(Cl)c(Cl)c3)c3ccccc23)cc1S(=O)(=O)N(C)C	Cruzain inh noDet 6.3µM
Cc1cccc(-n2ccnc2SCC(=O)Nc2nnc(C)s2)c1	none
COc1ccc(NC(=O)c2sc3nc[nH]c(=O)c3c2C)cc1OC	none
Cc1cc(=O)oc2cc(OCc3ccc(C(=O)N4CCN(c5ccccc5)CC4)cc3)ccc12	none
O=C(Nc1cccc(Cl)c1Cl)C1CC(=O)N(c2ccc(Br)cc2)C1 (stereo not given)	Cruzain inh noDet 25µM
O=S1(=O)CCN(Cc2cccc(Cl)c2)CC1	none
O=C1NCCN1Cc1cccc(Cl)c1	Cruzain inh noDet 13µM
O=C(CSc1ncc2c(n1)-c1cc(Cl)ccc1N(Cc1ccccc1)S2(=O)=O)Nc1ccc(F)cc1F	none
Brc1ccc(/C=C/C=N/Nc2nc3ccccc3s2)cc1	Cruzain inh noDet 4µM
COc1ccc(NC(=O)c2c(NCc3ccc(C)o3)sc3c2CCCCC3)c(OC)c1	none
COc1ccc2c(c1)O[C@@H](c1ccc3c(c1)OCO3)[C@H](OC(=O)NS(=O)(=O)c1ccc(C)cc1)C2=O	none
CCc1ccc2oc(C(=O)Nc3ccccc3C(=O)OC)cc(=O)c2c1	none
Cc1sc2ncnc(Sc3ccccc3C(=O)Nc3ccc(Br)cc3)c2c1C	Cruzain inh noDet 13µM
CCC(=O)N1c2ccccc2CC1C(=O)NCc1ccccc1Cl (stereo not given)	none
COc1cc(Cl)c(C)cc1NC(=O)CSc1ncc(S(=O)(=O)c2ccc(C(C)(C)C)cc2)c(=O)[nH]1	Cruzain Triton 28.2µM
COc1ccc(CCNC(=O)c2cc(C)nc3c2c(C)nn3-c2ccccc2)cc1OC	none
CCC1=C(C[C@H]2NCCc3cc(OC)c(OC)cc32)C[C@H]2c3ccccc3CCN2C1	none
CCCN(C(=O)c1cc2c(=O)oc3ccccc3c2s1)c1ccc(CC)cc1	none
Oc1ccc2ccccc2c1/C=C\c1ccc2c(Br)cc(Br)c(O)c2n1	Cruzain inh noDet 3.2µM
O=C(C[N+]12CN3CN(CN(C3)C1)C2)c1ccc(-c2ccccc2)cc1	Cruzain inh noDet inconclusive
O=C(Nc1ccc(-c2nc3ccccc3o2)c(O)c1)c1cc(Cl)ccc1Cl	none
O=C1C(Nc2ccccc2)=C(N2CCCCC2)C(=O)c2ccccc21	none
CN(C)c1ccc(-c2cncnc2Nc2ccc(F)cc2)cc1	none
COc1ccc(/C=N/NC(=O)Cn2nc(C)c([N+](=O)[O-])c2C)cc1	none
Cc1cc(/C=N/NC(=O)Cn2c3ccccc3c(=O)c3ccccc32)c(C)n1-c1ccc(Cl)cc1	Cruzain inh noDet 3.16µM
COc1cccc(N=Nc2c(N)[nH]n3c(=O)cc(-c4ccccc4)nc23)c1	Cruzain inh noDet 13µM
Cc1ccc2c(Cl)cc(Cl)c(OCC(=O)Nc3cccc(S(=O)(=O)N(C)C)c3)c2n1	Cruzain inh noDet 13µM
N=c1c(S(=O)(=O)c2ccccc2)cc2c(=O)n3ccccc3nc2n1CC1CCCO1 (stereo not given)	Cruzain inh noDet inconclusive, Cruzain Triton 32µM
O=C(Nc1ccc(O)c(-c2nc3ccccc3s2)c1)c1cccs1	Cruzain inh noDet inconclusive
Cc1ccc(NC(=O)c2cnc(SCC(=O)N3CCCc4ccccc43)n(C)c2=O)cc1	none
COC(=O)c1ccc(C#CC(NP(=O)(c2ccccc2)c2ccccc2)c2ccccc2)cc1 (stereo not given)	none
CCc1ccccc1NC(=O)CN(c1ccccc1OC)S(=O)(=O)c1ccc(C)cc1	none
Cc1cc(C(=O)NC2=NCCS2)cs1	none
CCOc1cc(/C=N/Nc2nc(-c3cccc(S(=O)(=O)N4CCCC4)c3)cs2)ccc1O	Cruzain inh noDet 15.8µM
Cc1cc(C)n2nc(-c3cccnc3)nc2n1	none
CCOC(=O)Cn1c(=O)n(CC2CCCO2)c2nc(-c3cc(OC)ccc3OC)nc(C(N)=O)c21 (stereo not given)	none
Cc1ccc(N=C2NC(=O)/C(=C/c3cccs3)S2)cc1C	Cruzain inh noDet inconclusive
CCOC(=O)c1c(NC(=O)Cn2cnc3sc(C)c(-c4ccccc4)c3c2=O)sc(C)c1C	Cruzain inh noDet 13µM
CCOC(=O)c1c(-c2ccc(OCC)cc2)csc1NC(=O)CCN1C(=O)c2ccccc2C1=O	Cruzain inh noDet inconclusive
Cc1ccccc1NCc1ccc(O)c2ncccc12	none
CCOc1ccc(-n2c(=O)c3c(C)c(C)sc3n(Cc3c(F)cccc3Cl)c2=O)cc1	none
Cc1cc(C)nc(NC(=NCCc2c[nH]c3ccccc23)NC(=O)Nc2ccccc2)n1	Cruzain inh noDet inconclusive
C=CCn1c(SCC(=O)Nc2nccs2)nnc1-c1cc2cccc(OC)c2o1	Cruzain inh noDet 25µM
Cc1cc(NC(=O)CSc2ncnc3sc4c(c23)CCC(C)C4)no1 (stereo not given)	Cruzain inh noDet 5µM
O=C(Nc1cccc(Cl)c1N1CCCCC1)c1ccc(N2CCOCC2)c([N+](=O)[O-])c1	none
Cn1c(NCCO)nc2c1c(=O)n(Cc1ccccc1Cl)c(=O)n2C	none

From PubChem BioAssay
